Here are results for 72 sequences from the supplement of paper PMC12636033.

± gives the standard deviation of the averaged measurements. Over roughly 33,000 sequences, “E-score (rank enrichment, -0.5 to 0.5)” has its median near -0.0043; the highest 2% begin near 0.24. The entries come from a sample that favours the highest values as a whole.

For this test, the system named is 2Sp-muMax20 (muMax20 with two 2,6-bis(methyl)pyridine Cys staples). The experiment in a line: PBM 8-mer E-score (E-score (rank enrichment, -0.5 to 0.5)); higher = stronger preferential binding. The procedure:
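Protein binding microarray (universal PBM chip covering all 10-mers in fixed probe flanks) with chemically synthesized human Max(13-93) bHLH-LZ analogs (not full-length Max) bearing noncanonical residues (hArg, Tha, Aib, Nle at 65) and aromatic Cys staples. Read-out per 8-mer (and its reverse complement): E-score (rank-based enrichment, -0.5 to 0.5) and Z-score of median probe intensity.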
ACTCTAGC: the “PBM 8-mer E-score” value came out at -0.0888 ± 0.0064. On to CCAAGCAC, for which the “PBM 8-mer E-score” value was 0.235 ± 0.038. With GGTCTCAC, the “PBM 8-mer E-score” value was 0.0156 ± 0.0022. Regarding AATTTGGA, the “PBM 8-mer E-score” value is 0.0583 ± 0.086. For GGCCTCGA the value was -0.238 ± 0.045; for AACCCAAA, 0.0422 ± 0.03; for AACGTGAC, 0.147 ± 0.045. With AAACGCGT, the “PBM 8-mer E-score” value was -0.0801 ± 0.023. Turning to ACTTTTGG, the “PBM 8-mer E-score” value was 0.145 ± 0.018. As for CTAGCTGA, the figure is -0.0742 ± 0.045.

Take GTGTGGCA: the “PBM 8-mer E-score” value is 0.0191 ± 0.059. As for ATAATTAT, the figure is 0.274 ± 0.062; as for GAATAAAA, 0.0399 ± 0.044; as for ACGTTACT, 0.097 ± 0.078. CTTTACGA: the “PBM 8-mer E-score” value was found to be -0.0477 ± 0.0036. As for ACACTTCG, the “PBM 8-mer E-score” value was -0.0252 ± 0.098. On to CCGGCAGA, for which the “PBM 8-mer E-score” value was found to be -0.154 ± 0.1. Take ATATAAAA: the “PBM 8-mer E-score” value worked out at 0.3008 ± 0.00046.

For the sequence GCTTTTCA, the “PBM 8-mer E-score” value is 0.0545 ± 0.063. In the case of AGGCCCGA, the “PBM 8-mer E-score” value was -0.161 ± 0.0046.

As for CCATTTAC, the “PBM 8-mer E-score” value came out at 0.106 ± 0.12.

With GGGGTCGA, the “PBM 8-mer E-score” value turned out to be -0.0201 ± 0.04. In the case of ACCAGGTA, the “PBM 8-mer E-score” value is -0.11 ± 0.012.

As to AACGCCCT, the “PBM 8-mer E-score” value came to -0.0766 ± 0.052. On to CCCGACTC, for which the “PBM 8-mer E-score” value was -0.0283 ± 0.023.

On to ACATGTAA, for which the “PBM 8-mer E-score” value stood at 0.24 ± 0.04. With CTACTAGA, the “PBM 8-mer E-score” value came out at 0.05 ± 0.076. On to GCGATCGC, for which the “PBM 8-mer E-score” value came to 0.241 ± 0.049. For CTATATTA the value was 0.168 ± 0.018; for AGGTGTCG, -0.0243 ± 0.082; for ACCCCAGT, 0.303 ± 0.048. For CCCCCATA the value was 0.0149 ± 0.042; for CAACCAAC, -0.132 ± 0.022; for CATTATAC, 0.218 ± 0.0061. Consider GACGCGCC, for which the “PBM 8-mer E-score” value turned out to be -0.0693 ± 0.078.

With GTTCTTTA, the “PBM 8-mer E-score” value was 0.000435 ± 0.15. Take AGATCTTG: the “PBM 8-mer E-score” value is 0.152 ± 0.051. For the sequence CTAACTAA, the “PBM 8-mer E-score” value is 0.0344 ± 0.032. Regarding AGACAATG, the “PBM 8-mer E-score” value is 0.00664 ± 0.0054. With CCACGTGC, the “PBM 8-mer E-score” value was determined as 0.431 ± 0.00066. Take CTGGGGAA: the “PBM 8-mer E-score” value was -0.125 ± 0.026. As for ATCGATAA, the “PBM 8-mer E-score” value turned out to be 0.00019 ± 0.013. Regarding TATCCCCA, the “PBM 8-mer E-score” value came to 0.239 ± 0.014. On to GCCCCACC, for which the “PBM 8-mer E-score” value came out at 0.237 ± 0.039. Consider GATAACTA, for which the “PBM 8-mer E-score” value was 0.245 ± 0.029. TTAGGAAA: the “PBM 8-mer E-score” value is -0.00284 ± 0.012.

On to ATGCGTCG, for which the “PBM 8-mer E-score” value was -0.0304 ± 0.0076. For GGATTGCC the value was -0.202 ± 0.012. Take ATTGCGCA: the “PBM 8-mer E-score” value is 0.124 ± 0.033. With AGGGCGAG, the “PBM 8-mer E-score” value was found to be 0.00325 ± 0.014. Regarding ACATGTTA, the “PBM 8-mer E-score” value was 0.3172 ± 0.0015.

In the case of CACATGTG, the “PBM 8-mer E-score” value worked out at 0.4178 ± 0.00081. For the sequence GTTAATGA, the “PBM 8-mer E-score” value is 0.181 ± 0.1. Take ATATGAAA: the “PBM 8-mer E-score” value worked out at 0.219 ± 0.031.

CGCAGTGA: the “PBM 8-mer E-score” value was -0.145.

CCTGGCTC: the “PBM 8-mer E-score” value was -0.193 ± 0.028.

With AAATGTTA, the “PBM 8-mer E-score” value was 0.156 ± 0.028. In the case of ATATAAAC, the “PBM 8-mer E-score” value is 0.315 ± 0.054. For the sequence ATACAGCG, the “PBM 8-mer E-score” value was determined as -0.089 ± 0.017.

Regarding AAACTTGA, the “PBM 8-mer E-score” value came out at 0.17 ± 0.089.

Turning to ACCTGTGC, the “PBM 8-mer E-score” value is -0.0312 ± 0.029. As for GCTATACA, the figure is 0.148 ± 0.0048; as for CCCCTCCC, 0.311 ± 0.014. On to CCCCCTTC, for which the “PBM 8-mer E-score” value is -0.195 ± 0.12. For GTGCGTTA, the “PBM 8-mer E-score” value stood at 0.00978 ± 0.021. Regarding GACACCGA, the “PBM 8-mer E-score” value stood at -0.215 ± 0.025.

Regarding ATAAGGTA, the “PBM 8-mer E-score” value is 0.164 ± 0.031. On to AACTCATG, for which the “PBM 8-mer E-score” value was 0.176 ± 0.077. For the sequence AGGGTCTG, the “PBM 8-mer E-score” value was -0.168 ± 0.019.

As to CTACCATC, the “PBM 8-mer E-score” value is -0.168 ± 0.094. Regarding GCGATGCC, the “PBM 8-mer E-score” value turned out to be -0.221 ± 0.0047. CGGATAAC: the “PBM 8-mer E-score” value is -0.215 ± 0.003.
